Several values for one entry are separate records, joined by “and”; a condition that tells them apart may be missing. Identical values can stand only once. Activity calls are given as the source filed them.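 How the source made its calls, unless noted: active means inhibition at or above 50% relative to wild type and mutant plate controls; inactive means inhibition below 50%.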
Legend:
[1] = loss of swimming-algae plug formation – whole organism, Chlamydomonas reinhardtii, WT vs cilia-less mutant, absorbance, 96-well, primary screen (AID 463189); details: Chlamydomonas reinhardtii gravitaxis, OD600 absorbance, 2 days; at 10 µM; stronger effect = higher value;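 further: 0% = wild type cc124 cells in DMSO and 100% = ciliumless bld1 mutant cells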
[2] = endothelial E-selectin expression blockers – imaging, HUVEC, immunofluorescence, MLSMR starter and 10KST1 sets, primary screen (AID 487;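 active means visually confirmed hit in the image check and inhibition above 20%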;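 on inhibition: signal is fraction of cell area covered by stained E-selectin grains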;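 on nuclei count: 100% = median nuclei count of all wells on the same plate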); details: HUVEC TNFalpha-induced E-selectin immunofluorescence imaging, at 2 µM; inhibition: stronger effect = higher value; nuclei count: measured here: cell number, toxicity
[3] = Primary imaging screen for DUSP6 inhibitors that restore phospho-Erk in transfected HeLa cells, chemical complementation (AID 609;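 active means compounds giving at least 50% inhibition in the cell-based MKP-3 phosphatase rescue imaging test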;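 on inhibition: phospho-Erk level distribution per well compared with pooled transfected vehicle control wells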); details: HeLa MKP-3 transfected, phospho-Erk imaging KS statistic, at 10 µM
[4] = target: Dual specificity protein phosphatase 6 (Homo sapiens) (UniProt Q16828); test: as above; details: HeLa MKP-3 transfected, phospho-Erk imaging KS statistic, at 10 µM, stronger effect = higher value
[5] = target: Voltage-gated potassium channel subunit beta-2 (Rattus norvegicus) (UniProt P62483); test: inhibitors of rat Kvbeta2 reductase activity – biochemical, NADPH fluorescence, primary screen (AID 622;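 active means fluorescence slope higher than the sample average by over 3 SD, cut at about -0.22 in these data, passing the limit was not always enough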;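 further: slope of raw intensity against log time taken from 70 to 1610 s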); details: recombinant KvBeta, 4-cyanobenzaldehyde reduction, at 10 µM, stronger effect = higher value
[6] = target: Voltage-gated potassium channel subunit beta-2 (Rattus norvegicus) (UniProt P62483); test: enhancers of rat Kvbeta2 NADPH turnover – biochemical, NADPH fluorescence, primary screen (AID 623;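 active means NADPH fluorescence slope more negative than the mean of all samples by about 3 SD, 99.7% confidence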;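 further: fluorescence intensity change per second fitted from 20 to 320 s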); details: Recombinant KvBeta, NADPH fluorescence decrease slope, 10 min; at 10 µM; stronger effect = lower value
[7] = target: Muscarinic acetylcholine receptor M4 (Homo sapiens) (UniProt P08173); test: M4-linked GIRK flux change, two-sided – cell-based, HEK293 M4/GIRK, thallium flux, BTC-AM, M4 allosteric agonist project, primary screen (AID 625;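 active means fluorescence slope after compound addition differing from the mean of all tested samples at 99.7% confidence, mostly higher but some lower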;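 further: thallium influx through GIRK channels coupled to M4 in HEK293 cells with BTC-AM dye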); details: at 10 µM, actives lie on both sides
[8] = inhibitors of larval lipid processing in zebrafish, primary screen, whole organism, PED6 fluorescence, gall bladder and intestine (AID 686;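 active means a full or partial loss of lipid-probe fluorescence in the fish gall bladder, intestine or both, judged by eye; inactive means no fluorescence loss, or compound toxic to the fish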;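 further: larvae 5 to 7 days old with five fish per well; signal comes from phospholipase A2 cleavage of quenched PED6 carried via bile; overnight exposure to compound and PED6 before scoring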); details: Zebrafish larvae PED6 lipid processing, fluorescence scoring
[9] = reduction of polyQ htt aggregates in cells – imaging, exon1htt(103Q)mCFP cells, high-content imaging, primary screen (AID 483;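 active means visual image review flags a hit and inhibition of aggregation exceeds 20%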;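 further: compound exposure lasted 3 days before fixation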;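 on nuclei count: percent of the per-plate median nuclei count of sample wells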); details: exon1htt(103Q)mCFP cell line, aggregate imaging, at 2 µM; inhibition of aggregation: stronger effect = higher value; nuclei count: measured here: cell count, toxicity
[10] = blockers of RIG-like receptor reporter activation – cell-based, Sendai virus stimulus, luciferase, 10K MLSCN set, TLR/RLR signaling modifier project, primary screen (AID 602276;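 active means inhibition at or above 50% at 10 µM; inactive means inhibition below 50%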;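 further: firefly luciferase from ISG56 promoter only with Renilla not read in this screen; 0% = Sendai virus plus DMSO and 100% = medium plus DMSO without virus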); details: HEK293 RL24 IRF3 luciferase reporter, at 10 µM, stronger effect = higher value
[11] = TLR3 IRF3 reporter activation blockers – cell-based, poly I:C stimulus, luciferase, 10K MLSCN set, primary screen (AID 602277;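 active means inhibition of the reporter signal at or above 50%; inactive means inhibition below 50%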); details: HEK293-TLR3 RL24 IRF3 luciferase reporter, at 10 µM, stronger effect = higher value
[12] = measured here: cell density z-score
[13] = measured here: nuclear c-Myc green intensity z-score
[14] = measured here: nuclear pErk red intensity z-score, stronger effect = higher value

Chain of Dual specificity protein phosphatase 6 (Homo sapiens) (Q16828 whole entry, looked up): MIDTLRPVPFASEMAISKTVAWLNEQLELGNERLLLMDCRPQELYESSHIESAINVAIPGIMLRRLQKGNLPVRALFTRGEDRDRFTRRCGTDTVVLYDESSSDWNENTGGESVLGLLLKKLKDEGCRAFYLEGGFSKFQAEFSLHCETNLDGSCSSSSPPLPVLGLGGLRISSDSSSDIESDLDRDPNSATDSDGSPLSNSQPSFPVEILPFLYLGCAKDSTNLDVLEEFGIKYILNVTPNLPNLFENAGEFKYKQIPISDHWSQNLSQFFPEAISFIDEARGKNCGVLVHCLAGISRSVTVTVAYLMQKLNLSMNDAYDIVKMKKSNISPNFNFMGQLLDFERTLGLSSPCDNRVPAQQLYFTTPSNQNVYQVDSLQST
Chain of Muscarinic acetylcholine receptor M4 (Homo sapiens) (P08173 whole entry, looked up): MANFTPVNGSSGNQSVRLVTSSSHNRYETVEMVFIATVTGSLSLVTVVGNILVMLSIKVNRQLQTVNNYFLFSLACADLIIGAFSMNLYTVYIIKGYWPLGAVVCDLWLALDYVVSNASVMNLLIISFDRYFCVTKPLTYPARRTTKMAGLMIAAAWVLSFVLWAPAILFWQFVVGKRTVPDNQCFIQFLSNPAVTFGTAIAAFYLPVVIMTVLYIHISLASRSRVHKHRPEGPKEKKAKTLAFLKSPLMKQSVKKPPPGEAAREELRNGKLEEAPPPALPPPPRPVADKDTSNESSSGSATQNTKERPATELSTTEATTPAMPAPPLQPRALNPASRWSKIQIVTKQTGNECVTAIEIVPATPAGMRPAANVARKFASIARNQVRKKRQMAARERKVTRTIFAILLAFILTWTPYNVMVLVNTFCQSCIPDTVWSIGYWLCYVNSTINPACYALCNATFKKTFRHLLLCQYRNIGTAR
Chain of Voltage-gated potassium channel subunit beta-2 (Rattus norvegicus) (P62483 whole entry, looked up): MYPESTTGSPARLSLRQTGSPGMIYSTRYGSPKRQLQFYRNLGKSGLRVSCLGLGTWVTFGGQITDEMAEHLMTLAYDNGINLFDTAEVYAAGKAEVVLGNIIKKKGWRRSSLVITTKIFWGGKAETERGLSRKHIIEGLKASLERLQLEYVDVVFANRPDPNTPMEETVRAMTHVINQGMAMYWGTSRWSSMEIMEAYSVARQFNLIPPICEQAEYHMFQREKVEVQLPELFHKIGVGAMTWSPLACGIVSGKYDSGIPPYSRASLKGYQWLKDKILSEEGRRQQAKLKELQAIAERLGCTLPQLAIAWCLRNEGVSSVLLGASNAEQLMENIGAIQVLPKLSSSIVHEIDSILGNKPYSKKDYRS

Structure (SMILES): NNC(=O)c1ccc(O)cc1
- inhibition [1]: -10.7% (inactive)

Structure (SMILES): CC(=O)CC(C)(C)n1c[n+](C)nn1
- inhibition [2]: -59% (inactive)
- nuclei count [2]: 155%
- z-score [3, 12]: 0.619
- z-score [3, 13]: -0.892
- z-score [3, 14]: -1.39
- inhibition [4]: -5.89% (inactive)
- fluorescence slope [5]: -0.383 (inactive)
- NADPH fluorescence slope [6]: -5.6e-05 (inactive)
- fluorescence slope [7]: 0.00569 (inactive)
- outcome [8]: inactive
- inhibition [1]: -0.884% (inactive)

Structure (SMILES): COc1ccc2c(c1)c(C(=O)O)c(C)n2CC(C)C
- inhibition [2]: 37.7% (inactive)
- nuclei count [2]: 86.4%
- z-score [3, 12]: -0.228
- z-score [3, 13]: -1.03
- z-score [3, 14]: 0.232
- inhibition [4]: -2.07% (inactive)
- fluorescence slope [5]: -0.462 (inactive)
- NADPH fluorescence slope [6]: -3.5e-05 (inactive)
- fluorescence slope [7]: 0.00491 (inactive)
- outcome [8]: inactive
- inhibition [1]: 36.3% (inactive)

Structure (SMILES): N[C@@H](Cn1cc(I)c(=O)[nH]c1=O)C(=O)O
- inhibition [1]: 9.47% (inactive)

Structure (SMILES): Cn1c(O)c(C(=O)c2ccccc2Cl)c(=O)n(C)c1=O
- inhibition [2]: 35.3% (inactive)
- nuclei count [2]: 79.3%
- z-score [3, 12]: -0.324
- z-score [3, 13]: 0.445
- z-score [3, 14]: 0.96
- inhibition [4]: 5.57% (inactive)
- fluorescence slope [5]: -0.47 (inactive)
- NADPH fluorescence slope [6]: -3.4e-05 (inactive)
- fluorescence slope [7]: 0.00543 (inactive)
- outcome [8]: inactive
- inhibition [1]: 9.5% (inactive)

Structure (SMILES): C[C@]12CC[C@H]3[C@@H](CCC4C[C@H](O)CC[C@@]43C)[C@@H]1CC[C@@H]2O (stereo not given in full)
- inhibition [1]: 2.75% (inactive)

Structure (SMILES): CC[C@@H]1C(=O)OC[C@@H]1Cc1cncn1C
- inhibition of aggregation [9]: 8.3% (inactive) and -13.2% (inactive)
- nuclei count [9]: 112% and 101%
- inhibition [2]: -46.3% (inactive) and -64.9% (inactive)
- nuclei count [2]: 122% and 127%
- z-score ([3]; measured here: cell density z-score, cells stimulated with TPA for 15 min): 0.654 and -2.12
- z-score ([3]; measured here: nuclear c-Myc green intensity z-score, cells stimulated with TPA for 15 min): -1.14 and -0.253
- z-score ([3]; measured here: nuclear pErk red intensity z-score, stronger effect = higher value, cells stimulated with TPA for 15 min): 0.525 and 1.62
- inhibition [4]: 11.3% [cells stimulated with TPA for 15 min] (inactive) and 10.2% [cells stimulated with TPA for 15 min] (inactive)
- fluorescence slope [5]: -0.572 (inactive) and -0.488 (inactive)
- NADPH fluorescence slope [6]: 7.3e-06 (inactive) and -6e-05 (inactive)
- outcome [8]: inactive [screened at 20 µM (by protocol)]
- inhibition [10]: 18.4% (inactive) and -3.13% (inactive)
- inhibition [11]: 19% (inactive) and 27% (inactive)

Structure (SMILES): O=C(O)[C@@H]1CCN1
- inhibition [1]: 2.04% (inactive)

From PubChem BioAssay
